Screens: PubChem BioAssay, several laboratories
SENP7 block: inhibitors of human SENP7 protease; Q9BQF6; inhibition, % at 5 µM; recombinant SENP7, Z-RLRGG-aminoluciferin luminescence, 40 min; hit rate 1.5% among 330,000;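 active = inhibition above about 50% at the single test dose, limit read from the data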;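 note: plate controls were DMSO with enzyme for no effect and no enzyme buffer wells for full effect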
SENP6 inh: blocks the human protease SENP6. Recombinant SENP6 catalytic domain, aminoluciferin luminescence. inhibition, % at 10 µM. hit rate 1.8% among 330,000. AID 2599;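 active = inhibition above about 50% at the single tested dose, limit read from the data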;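 note: plate controls were DMSO wells with enzyme for no effect and DMSO wells lacking enzyme for full effect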
SENP8 block-1: inhibitors of human SENP8 protease | recombinant SENP8, Nedd8 substrate fluorescence | AID 602440 | inhibition, % at 20 µM | hit rate 0.64% among 360,000 | Q96LD8; in the data active = inhibition mostly above about 40%, no sharp cut-off; inactive = mostly below about 27%
Target sequence (Q96LD8 whole entry, looked up): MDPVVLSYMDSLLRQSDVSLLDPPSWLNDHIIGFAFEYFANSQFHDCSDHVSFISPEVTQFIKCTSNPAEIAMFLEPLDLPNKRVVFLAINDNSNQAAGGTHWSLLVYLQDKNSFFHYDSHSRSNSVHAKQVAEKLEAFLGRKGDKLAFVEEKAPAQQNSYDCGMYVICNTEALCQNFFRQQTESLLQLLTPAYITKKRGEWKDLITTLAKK
Platelet DG rel: modulates dense granule release in human platelets; human platelet-rich plasma, SFLLRN dense granule ATP release, luminescence; inhibition, %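 (compounds screened at 7.5 µM in platelet-rich plasma)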; hit rate 0.22% among 300,000; AID 1663;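 active = mean replicate score, as percent of positive control, at or above 50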
SENP8 block-2: inhibitors of human SENP8 protease; purified SENP8, Z-RLRGG-aminoluciferin cleavage, luminescence; AID 2540; inhibition, % at 10 µM; hit rate 1.2% among 330,000; Q96LD8; in the data active = inhibition above about 50%
SENP8 confirm: confirmation of human SENP8 protease inhibitors | inhibition, % at 12.5 µM | AID 488912 | hit rate 40% among 6,200 | Recombinant SENP8, Z-RLRGG-aminoluciferin luminescence, 60 min | shares compounds with SENP7 block;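 active = mean inhibition across replicates above about 50%, limit read from the data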
SENP6 confirm: human SENP6 inhibition, confirmed; shares compounds with SENP7 block; recombinant SENP6, Z-RLRGG-aminoluciferin luminescence; inhibition, % at 12.5 µM; hit rate 58% among 6,200
SENP7 conf: human SENP7 inhibition, confirmed | recombinant SENP7, Z-RLRGG-aminoluciferin luminescence, 40 min | shares compounds with SENP7 block | hit rate 69% among 6,200 | inhibition, % at 12.5 µM
Casp3 select: caspase-3 inhibition (SENP selectivity assay) | shares compounds with SENP7 block | hit rate 60% among 6,200 | inhibition, % at 12.5 µM | purified caspase-3, Z-DEVD-aminoluciferin luminescence, 60 min;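 active = mean inhibition above about 50%, limit read from the data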;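 note: plate controls were enzyme with DMSO for no effect and wells without caspase-3 for full effect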
Target sequence (P42574 28-227 limits assumed): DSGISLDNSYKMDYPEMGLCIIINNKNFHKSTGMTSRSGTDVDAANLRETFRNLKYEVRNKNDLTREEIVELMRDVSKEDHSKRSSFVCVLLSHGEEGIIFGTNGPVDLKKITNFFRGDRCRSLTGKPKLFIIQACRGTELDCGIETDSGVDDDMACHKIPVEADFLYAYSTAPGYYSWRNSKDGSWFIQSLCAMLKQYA
SENP luc ctr: counter-screen for SENP inhibitors: luminescence interference; inhibition, % at 12.5 µM; shares compounds with SENP7 block; hit rate 39% among 6,200; Pre-incubated SENP8/Z-RLRGG-aminoluciferin, luciferase luminescence interference;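 active = mean inhibition above about 50% when retested at one dose, limit read from the data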;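 note: plate controls were DMSO wells with completed reaction for no effect and substrate without enzyme for full effect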
An asterisk follows results filed as active; x = no result shown. Compounds with a hit are over-represented: about 2.4% of the library has one in this group of screens.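 Rule for the calls, unless noted: active = mean inhibition above about 50% in the one-dose retest (limit read from the data); inactive = the rest.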

SMILES	SENP7 block	SENP6 inh	SENP8 block-1	Platelet DG rel	SENP8 block-2	SENP8 confirm	SENP6 confirm	SENP7 conf	Casp3 select	SENP luc ctr
Clc1cccc(-c2nnc(-c3ccccc3)o2)c1	94*	95*	5	-6	92*	93*	97*	102*	94*	94*
COc1ccc2nc(Nc3ccccc3OC)sc2c1	98*	92*	16	22	92*	96*	96*	101*	91*	87*
COc1ccc(-c2nc3ccccn3c2Cl)cc1	100*	97*	-263	26	96*	5	99*	103*	98*	97*
Cc1cc(C=C2C(=O)c3ccccc3C2=O)c(C)n1-c1cccc(C(=O)O)c1	51*	91*	-9	-3	90*	97*	98*	101*	95*	92*
O=C(NC1CC1)c1ccc(-c2nc3ccccc3s2)s1	98*	91*	-222	27	88*	81*	95*	102*	96*	37
c1csc(-c2nc(N3CCCCC3)no2)c1	61*	66*	-289	10	53*	-18	43	84*	52*	4
COc1ccc(C(CNC(=O)c2cccc(NS(=O)(=O)c3ccc(C)c(F)c3)c2)N2CCOCC2)cc1 (configuration not stated)	-5	9	-1	0	9	x	x	x	x	x
Cc1ccc(Cl)c(N/C=C/C(=O)c2ccccc2)c1	71*	77*	-33	5	49	46	60*	79*	50*	29
Cc1cccn2c(=O)nc(SCC(=O)N3CCC(C)CC3)nc12	3	-2	-59	24	0	x	x	x	x	x
CC(C)OC(=O)c1c(NC(=O)c2cccs2)sc2c1CCCC2	-10	-9	-280	-4	4	x	x	x	x	x
COc1cc(OC)cc(C(=O)Nc2cccc3cccnc23)c1	9	-5	12	-3	-20	x	x	x	x	x
O=C(Nc1nc2ccccc2s1)c1ccc(OCC2CCCO2)cc1 (configuration not stated)	77*	71*	-155	3	53*	42	73*	93*	62*	46
Cc1nn(C)c(C)c1S(=O)(=O)N(CC(=O)NCCCN1CCC(C)CC1)c1ccc(C(C)C)cc1	-13	-8	8	-1	-1	x	x	x	x	x
COc1cccc(NC(=O)C(c2ccccc2)N2CCNC(=O)C2)c1 (configuration not stated)	-8	-13	-6	-1	-2	x	x	x	x	x
COc1ccc(S(=O)(=O)NCCC(=O)N2CCCN(C)CC2)cc1	1	6	17	x	-4	x	x	x	x	x
CC(OC(=O)CSCC(=O)Nc1ccc(Cl)cc1)C(=O)N(C)Cc1ccccc1 (configuration not stated)	x	x	1	x	x	x	x	x	x	x
O=C(Nc1nc(=O)[nH]s1)c1ccccc1	2	-11	12	-2	-2	x	x	x	x	x
O=C1c2ccccc2S(=O)(=O)c2cc(N3CCOCC3)ccc21	69*	62*	-141	1	46	26	20	25	34	18
Cc1cccc(OCC(=O)O/N=C(\N)c2ccccn2)c1	4	-6	12	6	-11	x	x	x	x	x
COc1ccc(CN=C2Nc3ccccc3CS2)cc1	85*	92*	6	0	80*	86*	86*	97*	81*	88*
Cc1nc(NC(=O)c2ccc3c(c2)OCO3)ccc1Br	77*	81*	2	2	74*	-1	72*	89*	73*	12
O=C(Nc1scc(-c2ccccc2)c1C(=O)O)c1ccc(F)cc1	71*	91*	-77	12	92*	93*	94*	102*	96*	92*
COC(=O)[C@@]1(Cc2ccccc2)[C@H]2C(=O)N(C)C(=O)[C@H]2[C@H]2CN=C(SCc3ccccc3)N21	-2	x	18	x	x	x	x	x	x	x
O=C(CS(=O)(=O)c1ccccc1)c1ccc2c(c1)OCCO2	51*	57*	4	-1	34	63*	60*	86*	82*	65*
COc1ccc(NC(=O)CN(C)C(=O)c2ccc(C)c(S(=O)(=O)N3CCCCC3)c2)cc1	x	x	8	x	x	x	x	x	x	x
